The results in this text go back to PubChem BioAssay AID1063 (University of Pittsburgh Molecular Library Screening Center, 2008).

The whole screen tested about 200,000 compounds, of which about 18,000 (9%) were called active. The entries come from a sample that favours actives as a whole. A number with no mark means an inactive call. Rule as the data show it: active = inhibition above about 50%; inactive = the rest.

This experiment can be described thus: antileishmanial activity against promastigotes – primary screen (AID 1063).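 Also: promastigotes grown with compound for 44 hours at 28 °C.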 Particulars: Leishmania major promastigotes, resazurin fluorescence viability; at 10 µM; stronger effect = higher value.
The inhibition is the change of the read-out against control, counted positive when it falls. With `CCOC(=O)c1c(CN(C)C)n(-c2ccccc2)c2cc(Br)c(O)cc12`, the inhibition was 15.6%.
Under `CCOc1ccc(NC(=S)NC(=O)/C=C/c2ccc(OC)cc2)c([N+](=O)[O-])c1` stands -5.29%; under `CCC(=O)c1ccc(OCC(O)CN2C(=O)NC(C)(C)C2=O)cc1` (stereo not drawn), -2.21%.
Turning to `Cc1nn(CC(=O)Nc2nc3ccccc3s2)c(C)c1[N+](=O)[O-]`, the inhibition is 50.5% (active).
`Cc1[nH]n(-c2ccc(Cl)cc2)c(=O)c1/C=N/n1c(C)nc2ccccc2c1=O`: the inhibition is -14.5%.
Then `O=C(c1cccc([N+](=O)[O-])c1)N1CCN(C(=O)c2ccco2)CC1`, with 0.98%.
Under `O=C(O)c1ccccc1-c1ccccc1C(=O)Nc1nccs1` stands -1.78%; under `Cc1onc(-c2ccccc2)c1C(=O)NNC(=S)NC(=O)c1ccc(F)cc1`, -0.74%; under `Cc1ccc(-c2nnc(SCC(=O)N/N=C/c3cccs3)n2-c2ccc(C)cc2)cc1`, 32%.
As for `C=CCn1c2ccccc2c2nnc(SC(CC)C(=O)Nc3nc(C)c(C(=O)OCC)s3)nc21` (stereo not drawn), the inhibition was 62.5% (active).
Under `CC/C(Cc1ccccc1)=N/NC(=O)CCn1nnc2ccccc21` stands -2.64%.
Under `CCN(CC)S(=O)(=O)c1ccc2[nH]cc(C(=O)NCCc3ccccc3)c(=O)c2c1` stands 7.93%; under `CNC(=O)COC(=O)c1cc(-c2ccc(OC)cc2)nc2ccccc12`, 6.03%; under `O=C(CSc1nnc(-c2c[nH]c3ccccc23)n1-c1ccc(F)cc1)NCc1ccco1`, 52.5% (active).
Then `COc1cc(/C=C2/C(=O)ON=C2C)ccc1OCc1ccccc1F`, with 33.4%.
On to `O=C(Cc1ccc(S(=O)(=O)N2CCCC2)s1)NC1CCCCCC1`, for which the inhibition was 93.5% (active).
On to `CC(C)(C)NC(=O)NC(=O)CN1CCC(Cc2ccccc2)CC1`, for which the inhibition was -1.19%.
Take `O=C(O)c1ccc(N/N=C/c2ccc3ncccc3c2)cc1`: the inhibition was -9.46%.
Then `CN(CC(=O)NCCc1ccccn1)S(=O)(=O)c1ccc(Cl)cc1`, with 6.18%.
Under `CC(C)NC(=O)c1ccc(Cl)cc1Cl` stands -4.71%; under `COC(=O)c1nn(-c2cccc(Cl)c2)ccc1=O`, -3.04%.
Under `Cc1ccc(C(=O)NNC(=O)c2cccs2)cc1` stands 5.96%; under `CC(C)(C)NC(=O)COC(=O)c1cc(Cl)ccc1[N+](=O)[O-]`, 2.68%; under `CC(=O)N1CCN(S(=O)(=O)c2c(F)cc(F)c(Cl)c2F)CC1`, 0.83%.
`CN(C)c1ccc2c(=O)[nH][nH]c(=O)c2c1`: the inhibition is -5.2%.
For `Cc1ccc(-c2nn(-c3ccccc3)cc2/C=C/C(=O)Nc2cccc(S(N)(=O)=O)c2)cc1`, the inhibition was -2.89%.
`COC(=O)Nc1c(C)n(C)n(-c2ccccc2)c1=O`: the inhibition was -8.78%.
Under `COC(=O)c1cc(S(=O)(=O)NC2CCN(Cc3ccccc3)CC2)cn1C` stands 79.3% (active).
As to `Cc1nc2cc(NC(=O)NC3CC3)ccc2n1C`, the inhibition was -6.22%.
Then `Cc1ccc2[nH]c3c(c2c1)CN(C(=O)CN1CCN(c2ccccc2)CC1)CC3`, with 69.5% (active).
Then `COc1ccc(N2C(=O)C(CC(=O)Nc3ccccc3)N(Cc3ccc(OC)c(OC)c3)C2=O)cc1` (stereo not drawn), with -5.05%; and `Cc1ccc(N2NC(=O)/C(=C/C=C/c3ccco3)C2=O)cc1C`, with 15.2%; and `Cc1ccc(OCC(=O)Nc2ccc(S(=O)(=O)Nc3ccccn3)cc2)cc1`, with -4.12%.
Under `Cc1noc(COc2ccccc2OCC(O)CNC(C)(C)C)n1` (stereo not drawn) stands 5.97%; under `CCOC(=O)c1oc2c(CN3CCN(C)CC3)c(O)ccc2c(=O)c1-c1ccc(Br)cc1`, 23.6%.
As to `Cc1ccc(S(=O)(=O)N(CC(=O)NN=C2CCN(C)CC2)c2ccc(F)cc2)cc1`, the inhibition is -0.06%.
Under `O=C(Nn1c(-c2ccc(Cl)cc2)nc2ccccc2c1=O)c1cccnc1Cl` stands 55.3% (active); under `CCN1CCN(C(=O)C2(NC(=O)Nc3cccc(F)c3)CCCCC2)CC1`, 29.9%.
Under `O=C(C1CCCN1S(=O)(=O)c1ccc(Br)cc1)N1CCOCC1` (stereo not drawn) stands 1.18%.
Under `Cc1ccc(Nc2ccc(C(N)=O)cc2[N+](=O)[O-])cc1` stands -4.3%.
Regarding `CCc1ccc2ncc(C(=O)c3ccccc3)c(N3CCOCC3)c2c1`, the inhibition was 10.5%.
Then `CCN(CC)CCNS(=O)(=O)c1ccc(/C=C/C(=O)O)cc1`, with -2.33%; and `Cc1ccc(N2C(=O)C3CC3C2=O)cc1` (stereo not drawn), with -5.37%.
Under `Cc1c(Br)ccc(NC(=O)COc2ccccc2C(N)=O)c1C` stands 2.06%.
Then `COC(=O)C1CCN(C(=O)c2cc(=O)[nH]c3ccccc23)CC1`, with -2.57%; and `COc1ccc2nc(/N=C(\N)NC(=O)Nc3ccccc3)nc(C)c2c1`, with 99.9% (active); and `C/C(=N/OC(=O)c1c(-c2c(F)cccc2Cl)noc1C)c1cnccn1`, with 0.04%.
Regarding `Cc1ccccc1C(=O)OC1OC(=O)C(Cl)=C1Nc1ccccc1` (stereo not drawn), the inhibition is 2.63%.
Under `COc1ccc(NS(=O)(=O)c2cc(NC(=O)C3CCCCC3)ccc2N2CCOCC2)cc1` stands 16.6%; under `COc1ccc(NC(=S)NCCNC(C)=O)cc1`, -3.38%; under `CCOC(=O)C1=C(CN2CCc3ccccc32)NC(=O)NC1c1cccc([N+](=O)[O-])c1` (stereo not drawn), 82.8% (active).
In the case of `O=[N+]([O-])c1ccc(N2CCN(CC(O)COc3ccccc3)CC2)cc1` (stereo not drawn), the inhibition was 32.1%.
Under `O=C(CN1C(=O)CC(c2ccccc2)S(=O)(=O)c2ccccc21)NC1CCCC1` (stereo not drawn) stands 5.62%; under `CCOCCCn1c(NN)nc2ccccc2c1=O`, -5.56%; under `CCC1=C/C(=C\c2ccc3c(c2)OCO3)C(=O)S1`, 78.2% (active).
Under `CN(CCOc1ccccc1)Cc1nc2cc(Cl)ccc2c(=O)[nH]1` stands 7.34%; under `Cc1ccc(OCc2n[nH]c(=S)n2-c2ccc(C)cc2)cc1`, 1.58%; under `CN1C(=O)/C(=C\c2cc(Br)cs2)c2ccccc21`, 13.9%.
Under `Cc1nnc(-c2ccc(Oc3ccc(C)c(C)c3)c([N+](=O)[O-])c2)o1` stands 64.6% (active).
Take `COc1ccc(NC(=O)C(=O)NCC(=O)Nc2cccc(C(F)(F)F)c2)cc1`: the inhibition is -4.66%.
Under `Nc1ccc(S(=O)(=O)Nc2nccc(/C=C/c3ccc(Br)s3)n2)cc1` stands 1.78%; under `N/C(=N\OC(=O)COc1ccc([N+](=O)[O-])cc1)c1ccc(Br)cc1`, -2.89%.
Then `Cc1ccc(C2=NN(C(=O)COc3ncnc4ccccc34)C(c3ccco3)C2)cc1` (stereo not drawn), with -5.8%; and `C/C(=N\N=C(N)N)c1ccc(Cl)cc1`, with 98.8% (active); and `Cc1ccc(NC(=O)CSc2nnc(CNC(=O)c3ccccc3F)o2)cc1`, with -3.87%.
Under `O=C(CSc1ccc(-c2ccccc2)nn1)NCC1CCCO1` (stereo not drawn) stands -4.19%.
Regarding `CC(=O)N1c2ccccc2N(Cc2ccc([N+](=O)[O-])cc2)C(=O)C1(C)C`, the inhibition was 51.9% (active).
With `Cc1ccc(Nc2nc(CSc3nnc(-c4ccncc4)n3-c3ccccc3C)cs2)cc1`, the inhibition was 28.5%.
Under `O=C(Cc1cc(=O)[nH][nH]1)N/N=C/c1ccccc1[N+](=O)[O-]` stands -6.04%; under `CCCCCCCCCCOC(=O)C[N+](C)(C)CC1CCCCC1O` (stereo not drawn), -3.34%.
Then `CCCCCCCCCOC1OC(CO)C(O)C(O)C1NC(C)=O` (stereo not drawn), with 16.4%; and `Cc1ccc(-c2nn(-c3cccc(F)c3)cc2CNCCc2ccncc2)o1`, with 56.8% (active); and `O=C(N/N=C/c1ccccc1O)/C(=C/c1ccccc1)CCO`, with 97.6% (active).
Then `O=C(Nc1ccccc1F)c1ccc(Cn2cc(Br)cn2)cc1`, with -6.11%.
Regarding `CSc1ncccc1C(=O)OCc1ccc(Br)cc1`, the inhibition is -1.11%.
Under `CCOC(=O)c1ccc(N/C(=N/S(=O)(=O)c2ccccc2)c2ccccc2)cc1` stands 61.3% (active).
Then `Nc1[nH]c(=S)nc2nc(-c3ccccc3)c(-c3ccccc3)nc12`, with 29.6%; and `O=C(Nn1cnnc1)c1ccc([N+](=O)[O-])cc1`, with -11.1%; and `CCN1C(=O)C(CC(=O)Nc2cc(C)ccc2C)SC1=Nc1ccc(S(N)(=O)=O)cc1` (stereo not drawn), with 10.5%.
Then `Cc1ccc(-c2nc(C#N)c(NCCCn3ccnc3)o2)cc1`, with 2.16%; and `CCOc1ccc(CCN2C(=O)c3cccnc3C2=O)cc1OCC`, with -10.8%.
In the case of `CCN(C(=O)CN1CCN(Cc2ccccc2)CC1)c1c(N)n(Cc2ccccc2)c(=O)[nH]c1=O`, the inhibition was -0.59%.
Then `Cc1cc(C)c(OCCN2CC(C)OC(C)C2)c(Br)c1` (stereo not drawn), with 88.1% (active); and `O=C(Nc1ccccc1)N1CCN(Cc2ccccc2)CC1`, with -1.08%; and `COc1cc(NC(=O)c2cccs2)ccc1NC(=O)c1ccccc1Cl`, with 0.19%.
Under `COc1ccc(CN2CCC(c3nc4ccc(Cl)cc4[nH]3)CC2)cc1` stands 95.6% (active); under `Cc1ccc(CNC(=O)CCNS(=O)(=O)c2ccc(Br)s2)cc1`, -6.86%; under `O=C(COC(=O)c1ccccc1F)Nc1cc(S(=O)(=O)N2CCOCC2)ccc1N1CCCC1`, 5.17%.
With `Cc1ccccc1-c1n[nH]c(=S)n1/N=C/c1ccc(-c2ccccc2Br)o1`, the inhibition is 23%.
Then `CCn1c(NC(=O)c2ccccc2)c(-c2cccs2)c(=O)c2ccccc21`, with 0.95%; and `O=C(CCN1C(=O)C2C3C=CC(C3)C2C1=O)Nc1ccccc1F` (stereo not drawn), with -3.49%; and `O=C(NNC(=S)Nc1ccccc1)c1cccc(S(=O)(=O)N2CCOCC2)c1`, with -4.58%.
Under `O=C(C1CCN(S(=O)(=O)c2cccs2)CC1)N1CCCCCC1` stands -2.87%; under `CC(C)CCN1CCN(C/C=C/c2ccco2)CC1CCO` (stereo not drawn), 5.83%; under `CC(NC(=O)c1ccc(N2CCNCC2)c([N+](=O)[O-])c1)C12CC3CC(CC(C3)C1)C2` (stereo not drawn), 7.22%.
Take `CCCOc1ccc(C(=O)NCCc2ccccc2)cc1`: the inhibition was 7.66%.
In the case of `COCCn1c(SCC(=O)Nc2ccc3c(c2)CCC3)nc2ccccc2c1=O`, the inhibition is 59.6% (active).
Turning to `CCOC(=O)C1(Cc2ccccc2C(F)(F)F)CCN(C(=O)c2cc(C)n(C)n2)CC1`, the inhibition was 5.02%.
